# Screens from PubChem.
# Rows were chosen to be rich in hits. Some 7.1% of all compounds tested hit in one or more screens of this group.
# MCF10A rereplic = A quantitative high throughput screen for small molecules that induce DNA re-replication in MCF 10a normal breast cells; MCF 10A DNA re-replication, Hoechst nuclear intensity, 48 h; Potency, µM (doses to about 46.1 µM), for the others: top-dose activity, positive = re-replication, hits mostly activators; 350,000 tested, 2.9% active; note: potency is the fitted concentration of half-maximal effect; % of control where 0% means no effect; nearly all actives have a fitted effect of over 50% in size
# PINK1 expr mod = A Quantitative High throughput Screen to Identify Chemical Modulators of PINK1 Expression; 410,000 tested, 0.2% active; Potency, µM (series often up to 76.6 µM), for inactives: top-dose activation (PINK1 increase), usual class: activators; PINK1 immunofluorescence, high-content cytometry, 24 h; active = well fitted activation curve with a large enough effect; inconclusive = small, poorly fitted or top-dose-only effect; cell line not stated here; note: potency is the fitted concentration of half-maximal effect; % of control where 0% means no effect; nearly all actives have a fitted effect of over 65% in size
#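 Readout is PINK1 immunofluorescence, quantified alongside mitochondrial, cell and nuclear markers by laser-scanning microplate cytometry. Cells from a stable line were exposed to compound titrations (5 concentrations) for 24 hours, with CCCP controls.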
# SW480 rerep = A quantitative high throughput screen for small molecules that induce DNA re-replication in SW480 colon adenocarcinoma cells; SW480 DNA re-replication, Hoechst DNA content imaging, 48 h; Potency, µM (titrated, usually from 46.1 µM), inactives show top-dose re-replication activation, hits mostly activators; 340,000 tested, 1.8% active; AID 624297, 2012; note: potency is the fitted concentration of half-maximal effect; % of control where 0% means no effect; nearly all actives have a fitted effect of over 55% in size
#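 First, 250 cells per well were seeded. Next, compound or vehicle (23 nL) was pinned in, plates sat 48 hr at 37 C. Finally Hoechst was added for 40 min before fluorescence scanning.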
# ATXN2 expr inh = Primary qHTS for Inhibitors of ATXN expression. HEK-293 ATXN2-luciferase reporter, luminescence, 24 h. Potency, µM (doses to about 57 µM), for the others: at the top dose activity change, negative = inhibition, hits mostly inhibitors. 360,000 tested, 0.72% active. AID 1745845, 2022; note: potency is the fitted concentration of half-maximal effect; % is set by controls: 0 for no effect and ±100 for the full control effect; nearly all actives have a fitted effect of over 55% in size
#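 qHTS (up to 57 uM final) was run with 24 h compound exposure of reporter cells at 37 °C. Each well was multiplexed: SteadyGlo luminescence measured ATXN2-luciferase expression after a fluorogenic Gly-Phe-AFC viability readout (25 uM final).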
# IL1B secr inh = qHTS for Inhibitors of Inflammasome Signaling: IL-1-beta AlphaLISA Primary Screen; THP-1 LPS/ATP IL-1B secretion, AlphaLISA, 16 h; stronger effect = lower value; activity change, % at 57.5 µM; 360,000 tested, 4.7% active; in the data active = activity change below about -50%; inconclusive = mostly about -30% to -49%; note: % is set by controls: 0 for no effect and ±100 for the full control effect
#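 Secreted IL-1B measured by AlphaLISA bead assay after 16 h compound exposure of THP-1 cells; compounds (final up to 57.5 uM) added 1 h before LPS (250 ng/mL) and ATP (1.25 mM) stimulation; lower signal means less secretion.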
# ATXN viability = Viability Counterscreen for Primary qHTS for Inhibitors of ATXN expression. S2 cells (HEK-293 line with an ATXN2-luciferase reporter) viability, CellTiter-Fluor protease fluorescence, 24 h. Potency, µM (top dose mostly 56.7 µM), usual class: cytotoxic. 400,000 tested, 0.49% active. AID 651635, 2014; note: potency is the fitted concentration of half-maximal effect; nearly all actives have a fitted effect of over 40% in size
# * marks the source's active call; other numbers are inactive results; i = inactive; ? = inconclusive; / = not tested or not shown; [ ] = dose if it differs, or a comment. Unless noted, calls come from the whole dose curve; as a rule, active = well fitted curve in the direction sought with a large enough effect; inconclusive = small, poorly fitted or top-dose-only effect, or another doubt; inactive = no such curve, though single readings can be large; an effect the other way counts as inactive or inconclusive.
SMILES,MCF10A rereplic,PINK1 expr mod,SW480 rerep,ATXN2 expr inh,IL1B secr inh,ATXN viability
O=C(NCCN1CCOCC1)C1CCC(CNS(=O)(=O)c2ccc(Cl)cc2)CC1 (centres undefined),16µM*,1%[38.3 µM],4%,16%,-4,i
COc1ccc(-c2cnc(SCC(=O)Nc3cc(C)on3)n2Cc2ccco2)cc1,21%,1%,-1%,-9%,-13,i
Cc1cccc(C(=O)NCCC(=O)Nc2ccc(C)c(F)c2)c1,15%,3%,0%,-9%,-10,i
Cn1cnc([N+](=O)[O-])c1S(=O)(=O)Nc1ccccc1,?,1%,?,1%,-97*,i
Cc1ccc(C)c(Nc2ncnc3c2cnn3-c2ccc(F)cc2)c1,/,7%,/,19%,/,?
CSc1ccc(C(=O)C2CCCN(Cc3cccn3-c3cccnc3)C2)cc1 (centres undefined),?,-2%,3%,-31%,-96*,?
O=S(=O)(c1ccccc1)c1nc(-c2ccco2)oc1N1CCOCC1,5%,-2%,-2%,-3%,16,i
COc1cc(/C=C/C(=O)c2cccc([N+](=O)[O-])c2)cc(OC)c1OC,?,-3%,?,0%,-61*,?
CCCc1c(-c2cccc(Cl)c2)ncn1CCc1ccccc1OC,/,6%,/,?,-21,22µM*
CCOC(=O)CNC(=O)N1CCN(S(=O)(=O)c2ccc3c(ccn3C)c2)CC1,/,1%,/,6%,/,i
N#Cc1c2n(c3c(=O)n(Cc4ccccc4Cl)cnc13)CCCCC2,12µM*,0%,-1%,2%,-21,i
CCC(CC)C(=O)Nc1cccc(/C(C)=N\NC(=O)c2ccc(C)s2)c1,26%,4%,-2%,10%,-2,i
Cc1cc(C)c(S(=O)(=O)NCCc2cc3ccc(C)cc3[nH]c2=O)c(C)c1,/,-1%,/,-2%,/,i
Cc1cc(C(=O)NCc2nc(-c3cccc(NC(=O)c4ccccc4)c3)oc2C)nc(C)n1,/,0%,/,/,/,i
Cc1ccc(CNC(=O)C2c3ccccc3C(=O)N3CCc4ccccc4C23)o1 (centres undefined),18µM*,1%[38.3 µM],?,2%,-4,i
CCC(=O)c1ccc(OCc2ccc(C(=O)c3ccccc3)cc2)cc1,-7%,4%,9%,/,-136*,i
O=C(O)CCSc1nnc(CNc2ccc(Cl)cc2)n1Cc1ccccc1,1%,-2%,0.23µM*,-11%,18,/
c1ccc(Nc2nc(N3CCOCC3)nc(N3CCOCC3)n2)cc1,?,4%,18%,-10%,/,i
O=[N+]([O-])c1ccc2[nH]c(O)c(N=Nc3ccc(F)cc3)c2c1,?,28µM*,?,3%,21,i
O=C(NC1CCC(O)CC1)c1ccc(-c2ccc(Cl)cc2)o1 (centres undefined),12%,-2%,-3%,45%,-62*,i
CCC(C)NCCOCCOc1ccc(Cl)c(C)c1C (centres undefined),20%,-4%,?,-22%,-9,i
O=C(O)C1CC=CCC1C(=O)N1CCN(c2nc(-c3ccccc3Cl)c3cc(Br)ccc3n2)CC1 (centres undefined),23µM*,1%,18µM*,-5%,9,i
Cc1ccc(C)c(-n2nnnc2Sc2nnnn2-c2ccccc2)c1,5.8µM*,-5%,9.2µM*,?,-109*,?
COCCCNC(=O)C[C@@H]1C[C@@]2(C(=O)OC)CC(C)(C)CC=C2N(Cc2ccc3c(c2)OCO3)C1=O,/,/,/,/,-18,/
O=C(c1ccc(-c2ccccc2)cc1)c1ccccc1C(=O)N1CCOCC1,7%,-1%[38.3 µM],-20%,5%,4,i
SMILES,MCF10A rereplic,PINK1 expr mod,SW480 rerep,ATXN2 expr inh,IL1B secr inh,ATXN viability
O=C(Nc1ccc2sccc2c1)c1ccc(Cl)s1,18µM*,8%,-2%,40%,-7,i
COc1ccc(C2CC(=O)c3c([nH]c(C(=O)OC4CCCCCC4)c3C)C2)cc1OC (centres undefined),/,4%,/,-25%,/,i
COC(=O)c1ccccc1NC(=O)Cn1c(=O)n(CCCC(=O)NCCc2ccc(OC)c(OC)c2)c(=O)c2ccccc21,/,1%,/,5%,/,i
Cc1cccc(CSc2ncc(Cl)c(C(=O)Nc3sc4c(c3C(N)=O)CCCC4)n2)c1,/,3%,/,11%,/,i
CS(=O)(=O)N1CCC(C(=O)Nc2ccc(Cl)cc2Cl)CC1,/,-1%,/,/,-18,?
Cc1ccc2nc(NC(=O)CN(C)S(=O)(=O)c3ccc(Br)s3)sc2c1,23µM*,17%,?,8%,-18,i
COc1cccc(CNC(=O)c2oc3c(c2C)-c2nn(Cc4cccc(Cl)c4)cc2CC3)c1OC,/,0%,/,/,/,/
COc1ccc(N(C(=O)c2snc(C(N)=O)c2N)C(C(=O)NC2CCCC2)c2ccco2)cc1 (centres undefined),?,1%,20%,6%,-15,?
CCc1cccc(NC(=O)CSc2n[nH]c(-c3ccccc3Cl)n2)c1,/,2%,/,/,/,/
COc1ccc(NC(=O)O[C@@H](C)[C@@H]2CN3CCc4c([nH]c5ccc(-c6ccc(OC)cc6)cc45)[C@@H]3C[C@@H]2N(C)C(=O)Nc2ccc(OC)cc2)cc1,/,5%,/,?,-6,?
CCCN1C(=O)C(=O)c2cc(C)ccc21,89%,5%,6.5µM*,0%,49,?
C(=Cc1cnnc2ccccc12)c1ccccc1,6%,3%,7%,54%,-63*,i
CC(=O)c1ccccc1NS(=O)(=O)c1cc2c(cc1C)NC(=O)CO2,/,2%,/,/,/,/
COc1ccc(CN2CCCC(c3nc(-c4ccncc4)ncc3-c3ccccc3)C2)cc1OC (centres undefined),/,-1%,/,/,/,i
Cc1ccc(C)c(N=Nc2nc3ccccc3n2C)c1,?,/,?,-14%,-80*,?
Cc1ccc2nc(NC(=O)c3ccccn3)sc2c1,?,5%,0%,?,-102*,?
Cc1ccc(NC(=O)CCc2ccc(C)o2)c(C)c1,2%,6%,10%,14%,0,i
C#CCOCCOCCOCCNc1nc(N2CCN(C(=O)CCCCCCCCCCNC(=O)[C@H](CCCCN)n3cc(C[C@@H](C)CC)nn3)CC2)nc(N2CCN(C(=O)CCCCCCCCCCNC(=O)[C@H](CCCCN)n3cc(C[C@@H](C)CC)nn3)CC2)n1,18µM*,-2%,-8%[9.22 µM],22µM*,-66*,13µM*
CCC1CCCCN1S(=O)(=O)c1cc2c(cc1C)NC(=O)CO2 (centres undefined),/,-1%,/,-22%,/,i
COc1ccc(CC2=CC(=O)c3ccccc3C2=O)cc1,?,8%,0%,/,-98*,?
